Each structure is given as a SMILES string. Inconclusive results are not listed. Entries that show only a call come without a potency. Active and inactive are the calls of the source. Calls follow the shape of the dose curve; as a rule, active = well fitted inhibition curve with a large enough effect; inconclusive = small, poorly fitted or top-dose-only effect; inactive = no such curve, though single readings can be large or run the other way.
Potency is read from the fitted curve at half-maximal effect.

Sequence of Thioredoxin reductase 1, cytoplasmic (Rattus norvegicus) (O89049 whole entry, looked up): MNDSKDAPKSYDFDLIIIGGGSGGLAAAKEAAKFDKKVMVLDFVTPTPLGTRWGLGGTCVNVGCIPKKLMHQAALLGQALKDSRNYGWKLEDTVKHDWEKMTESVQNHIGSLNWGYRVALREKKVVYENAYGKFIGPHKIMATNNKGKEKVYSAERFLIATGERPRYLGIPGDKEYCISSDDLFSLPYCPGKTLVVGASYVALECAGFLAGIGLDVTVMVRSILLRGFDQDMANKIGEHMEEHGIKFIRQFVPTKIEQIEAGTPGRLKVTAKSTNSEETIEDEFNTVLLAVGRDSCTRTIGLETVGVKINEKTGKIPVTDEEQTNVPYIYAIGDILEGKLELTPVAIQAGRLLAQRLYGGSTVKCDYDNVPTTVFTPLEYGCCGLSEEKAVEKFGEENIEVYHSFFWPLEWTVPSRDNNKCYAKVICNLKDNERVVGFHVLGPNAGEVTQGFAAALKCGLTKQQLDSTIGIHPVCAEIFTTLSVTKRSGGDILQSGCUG

The assay deals with Thioredoxin reductase 1, cytoplasmic (Rattus norvegicus) (UniProt O89049). Description: qHTS Assay for Inhibitors of Mammalian Selenoprotein Thioredoxin Reductase 1 (TrxR1) (AID 488773). Also: nearly all actives have a fitted effect of over 40% in size. The settings on record: purified TrxR1 enzyme activity; Potency: inhibition; series mostly up to 57.1 µM. The source says:
The selenoprotein thioredoxin reductase (TrxR; EC 1.8.1.9) is a FAD containing homodimeric pyridine nucleotide-disulfide oxidoreductase with many cellular roles. Together with NADPH and its prime substrate thioredoxin (Trx), the enzyme forms the core of the Trx system. The mammalian Trx system exerts a wide spectrum of functions including redox regulation, antioxidant defense, regulation of transcription factors as well as support of cell growth and replication. Many of these functions involve the reduction of Trx, which may subsequently reduce a number of different substrates including ribonucleotide reductase, peroxiredoxins or NFkB. Mammalian TrxR itself also has a broad substrate specificity, reducing both protein and non-protein substrates, including low molecular weight compounds such as dehydroascorbate, lipoic acid, ubiquinone, and juglone. In addition, several drugs in clinical use for anticancer treatment are indeed known to target TrxR1.
This BioAssay is a validation of an NADPH fluorescence-based, dual-purpose qHTS rTrxR1 assay designed to find potential inhibitors and substrates of rTrxR1. For this particular BioAssay, actives are potential inhibitors. See related BioAssay for substrate data deposition.
Assay protocol: 2 uL of reagents (buffer in column 4 as negative control and 90 nM rTrxR1 in columns 1-3 and 5-48) were dispensed into Greiner black solid-bottom 1,536-well assay plates, followed by 1 uL of NADPH (400 uM final concentration) to each well. The plates were centrifuged at 1000 rpm for 15 seconds and subsequently incubated for 5 min at room temperature (~22 deg C) to allow for rTrxR1 reduction. Compounds (23 nL) were then transferred via Kalypsys pin tool equipped with 1536-pin array (10 nL slotted pins, V&P Scientific, San Diego, CA). In addition, a duplicate 2-fold serial dilution of the control compounds auranofin, a known gold-based TrxR1 inhibitor, and juglone (5-hydroxy-1,4-naphthoquinone), a natural TrxR1 substrate, were pin-transferred to columns 2 and 3, respectively. After incubation for 15 min at room temperature (~22 deg C), 1 uL of selenite (400 uM final concentration) were dispensed to each well. The plate was immediately transferred to a ViewLux high-throughput CCD imager (PerkinElmer), wherein kinetic measurements of NADPH fluorescence (Ex 340 nm, Em 450 nm) were acquired (8 minute kinetic read, see Table 1). Read 1 was utilized to assess the capacity of a compound to serve as an rTrxR1 substrate, i.e. a decrease in NADPH fluorescence compared to the no-compound background is an indication of a substrate behavior for that particular compound. For inhibitory activity of a compound, delta values, computed as the difference in fluorescence intensity between the first and last reads of an 8-minute time kinetic window, were used. All reagents were diluted in an assay buffer consisting of 50 mM Tris-HCl, pH 7.5, 2 mM EDTA, and 0.01% Tween-20.
Throughout the screen, reagent bottle and all liquid lines were made light-tight to minimize reagent degradation. All screening operations were performed on a fully integrated robotic system (Kalypsys, San Diego, CA) containing one RX-130 and two RX-90 anthropomorphic robotic arms (Staubli, Duncan, SC). Library plates were screened starting from the lowest and proceeding to the highest concentration, and a 'double-pinning' step of the highest concentration was required to access higher concentrations of compounds. Vehicle-only plates, with DMSO being pin-transferred to the columns 5-48, were inserted uniformly at the beginning and the end of each library in order to monitor and record any shifts in the background, which can be affected by reagent dispensers or loss in enzyme activity over time. Screening data were corrected, normalized, and concentration-effect relationships were derived by using publicly-available curve fitting algorithms developed in-house (http://ncgc.nih.gov/pub/openhts).
With `CNCCc1c[nH]c2ccc(O)cc12`, the Potency result is “inactive”. `NCCc1c[nH]c2ccccc12`: the Potency entry is “inactive”. The value for `c1ccc(CCCN2CCN(CCOC(c3ccccc3)c3ccccc3)CC2)cc1` was “inactive”. The value for `CC1=NN=C(c2ccc(N)cc2)c2cc3c(cc2C1)OCO3` was “inactive”; that for `CC(Cc1ccc(O)cc1)NCC(O)c1cc(O)cc(O)c1` (stereo not given) was “inactive”; that for `CN[C@@H]1C[C@@H](c2ccc(Cl)c(Cl)c2)c2ccccc21` was “inactive”. For `C[N+]1(C)C2CCC1CC(OC(=O)C(CO)c1ccccc1)C2` (stereo not given) the value was “inactive”.

For the compound `C=CCN1CC[C@]23CCCCC2[C@H]1Cc1ccc(O)cc13` (stereo not given in full), the Potency result was “inactive”. The value for `CC[C@@H](C(N)=O)N1CCCC1=O` was “inactive”. For `O=C(O)[C@@H]1CCN1` the value was “inactive”; for `CNCCc1ccc(O)c(O)c1`, 13.4 µM (active). For `C[C@@H](N)Cc1cnc[nH]1` the value was “inactive”; for `NCc1cc(=O)[nH]o1`, “inactive”. Regarding `O=C(N[C@H]1CN2CCC1CC2)c1ccc(Cl)cc1`, the Potency entry is “inactive”. For `NC1CC1c1ccccc1` (stereo not given) the value was “inactive”; for `C#CCOC(=O)C1=CCCN(C)C1`, “inactive”; for `Clc1cnc(Oc2ccc(Oc3ncc(Cl)cc3Cl)cc2)c(Cl)c1`, “inactive”.

For the compound `COc1cc(C(O)CN)ccc1O` (stereo not given), the Potency entry was “inactive”. For `S=C(NC1CCCCC1)N1CCC(c2cnc[nH]2)CC1` the value was “inactive”; for `O=C1CCCN1CC#CCN1CCCC1`, “inactive”; for `c1ccc2sc(C3(N4CCCCC4)CCCCC3)cc2c1`, “inactive”.

With `C[C@]12CCC3C(CC[C@H]4C[C@H](O)CC[C@]34C)C1CC[C@@H]2C(=O)CO` (stereo not given in full), the Potency result was “inactive”. The value for `CC(C)NC(C)Cc1ccc(I)cc1` (stereo not given) was “inactive”. For `C[C@@H]1O[C@H](C[N+](C)(C)C)C[C@H]1O` the value was “inactive”. For `CN1C2CCC1CC(OC(=O)c1cc(Cl)cc(Cl)c1)C2` (stereo not given) the value was “inactive”. Consider `NC(N)=NOCCC(N)C(=O)O` (stereo not given), for which the Potency result is “inactive”. The value for `CCCN(CCC)[C@@H]1CCc2ccc(O)cc2C1` was “inactive”; that for `O=C(Cc1ccc(Cl)c(Cl)c1)N1CCCCC1CN1CCCC1` (stereo not given) was “inactive”; that for `CC[C@@]1(O)C(=O)OCc2c1cc1n(c2=O)Cc2cc3ccccc3nc2-1` was “inactive”. As to `NC(=NCCC[C@H](N)C(=O)O)N[N+](=O)[O-]`, the Potency result is “inactive”.

For `CCCN1CCC[C@H](c2cccc(O)c2)C1`, the Potency entry is “inactive”. For `CCCN(CCC)C1CCc2ccc(O)cc2C1` (stereo not given), the Potency entry is “inactive”. The value for `NC(CP(=O)(O)O)C(=O)O` (stereo not given) was “inactive”; that for `COc1ccc2c(c[n+](C)c3c4cc5c(cc4ccc23)OCO5)c1OC` was “inactive”; that for `O=C(O)Cc1cnc[nH]1` was “inactive”. For `CCCCc1ccc(C(=O)O)nc1` the value was “inactive”. For `NCCc1c[nH]c2ccc(O)cc12`, the Potency entry is “inactive”.

Consider `CC(=O)[C@H]1CCC2C3CC[C@H]4C[C@H](O)CC[C@]4(C)C3CC[C@@]21C` (stereo not given in full), for which the Potency entry is “inactive”. In the case of `CC(=O)NCCc1c[nH]c2ccccc12`, the Potency result is “inactive”.

With `NC(=O)CN1CC(O)CC1=O` (stereo not given), the Potency result was “inactive”.

(Values after PubChem BioAssay (NCATS).)
